# Data taken from PubChem BioAssay (NCATS).
# Results filed as inconclusive are left out. Where a call stands in place of a potency, no number is given. Where a structure was tested more than once in an assay, its records may differ in their call. The source made the active and inactive calls. Unless noted, the call rests on the fitted dose curve; in most records, active means well fitted curve in the direction sought with a large enough effect in the repeat runs; inconclusive means weak or mixed curves; inactive means no such curve, though single readings can be large; an effect the other way counts as inactive or inconclusive.
# What was measured:
# [1] = Primary qHTS for small molecule stabilizers of the endoplasmic reticulum resident proteome: Secreted ER Calcium Modulated Protein (SERCaMP) assay (AID 1508630; active means well fitted curve in the direction sought with a large enough effect; an effect the other way counts as inactive or inconclusive)
# In short: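 The SH-SY5Y reporter protocol was run at 3 concentrations up to 38.3 uM (primary) or 11 concentrations (follow-up): 16 h compound, 100 nM thapsigargin for 4 h, then extracellular luciferase luminescence.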
# [2] = A High-Content qHTS Against Drug Library for the Identification of Small Molecules that Inhibit DYT1 Early Onset Primary Dystonia-Associated Cell Pathology (AID 1645839; calls by dose curve; further: potency means the concentration at half of the fitted maximal effect; on % pathology change, negative = correction: series mostly up to about 46 µM)
# In short: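 Induced EGFP-delE TorsinA cells are imaged after 48 h of compound treatment. Punctate fusion-protein distribution gives the %pathology value, while nuclei counts flag toxicity. Wild-type EGFP-hTOR1A cells define the normal pattern.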
# [3] = biological target: Cytochrome P450 2D6 (Homo sapiens) (UniProt P10635); experiment: Cytochrome P450 family 2 subfamily D member 6 (CYP2D6) small molecule antagonists: luciferase biochemical (cell-free) qHTS assay (AID 1645840); further: nearly all actives have a fitted effect of over 55% in size; further: potency means the concentration at half of the fitted maximal effect; on activity change, negative = inhibition: series mostly up to about 57 µM
# In short: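 P450-Glo CYP2D6 system: proluciferin substrate converted by enzyme to luciferin, read by luminescence proportional to activity. Enzyme-substrate mix with compound 10 min at room temperature, then NADPH regeneration 1 h before detection reagent.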
# [4] = biological target: Cytochrome P450 2C9 (Homo sapiens) (UniProt P11712); experiment: Cytochrome P450 family 2 subfamily C member 9 (CYP2C9) small molecule antagonists: luciferase biochemical (cell-free) qHTS assay (AID 1645842); further: nearly all actives have a fitted effect of over 55% in size; further: potency means the concentration at half of the fitted maximal effect; on activity change, negative = inhibition: series mostly up to about 57 µM
# In short: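 P450-Glo CYP2C9 system: proluciferin substrate with enzyme in mix containing 0.4% BSA, 10 min at room temperature, then NADPH regeneration solution added and incubated 1 h at 37C. Detection reagent stopped reaction; luminescence read after 20 min as RLU.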
# [5] = biological target: Cytochrome P450 3A4 (Homo sapiens) (UniProt P08684); experiment: Cytochrome P450 family 3 subfamily A member 4 (CYP3A4) small molecule antagonists: luciferase qHTS assay (AID 1645841); further: nearly all actives have a fitted effect of over 45% in size
# Experimental: National Center for Advancing Translational Sciences [NCATS]
# Cytochrome P450 (CYP) enzymes are membrane-bound hemeproteins that play a key role in metabolism of drugs and xenobiotics. Assaying the effect of chemicals on CYP isozymes is useful to minimize the adverse drug reactions and toxicities in drug development process. Chemical compounds were tested for their effect on CYP enzyme activities by using P450-Glo (TM) screening systems (Promega Corporation, Madison, WI). These systems provide a luminescent method containing proluciferin substrates and are converted to luciferin products by CYP isozymes. The luciferin products formed are detected with a luciferin detection reagent, and the amount of light produced is proportional to CYP activity. P450-Glo (TM) CYP3A4 screening system (Catalog. No. V9910) was used to detect the compounds that interfere in CYP3A4 activity. The positive control compound used for CYP3A4 assay is ketoconazole (Sigma-Aldrich, St. Louis, MO).
# Two ul of enzyme-substrate mix was dispensed into medium binding white/solid 1536-well plates (Greiner Bio-One North America Inc., Monroe, NC) using a Flying Reagent Dispenser (FRD, Aurora Discovery, San Diego, CA). Test compounds dissolved in DMSO and positive control (ketoconazole) were transferred to the assay plates at 23 nl using a Pintool station (Wako, San Diego, CA). The assay plates were incubated at room temperature for 10 min. Then 2 ul of NADPH regeneration solution was added to each well of the assay plates using an FRD and incubated at room temperature for 1 h. The reaction was stopped by adding 4 ul of detection reagent using an FRD and after 20 min incubation at room temperature, the luminescence signal was measured using a ViewLux plate reader (Perkin Elmer, Shelton, CT). Data were expressed as relative luminescence units.
# Sequence of Cytochrome P450 2D6 (Homo sapiens) (P10635 whole entry, looked up): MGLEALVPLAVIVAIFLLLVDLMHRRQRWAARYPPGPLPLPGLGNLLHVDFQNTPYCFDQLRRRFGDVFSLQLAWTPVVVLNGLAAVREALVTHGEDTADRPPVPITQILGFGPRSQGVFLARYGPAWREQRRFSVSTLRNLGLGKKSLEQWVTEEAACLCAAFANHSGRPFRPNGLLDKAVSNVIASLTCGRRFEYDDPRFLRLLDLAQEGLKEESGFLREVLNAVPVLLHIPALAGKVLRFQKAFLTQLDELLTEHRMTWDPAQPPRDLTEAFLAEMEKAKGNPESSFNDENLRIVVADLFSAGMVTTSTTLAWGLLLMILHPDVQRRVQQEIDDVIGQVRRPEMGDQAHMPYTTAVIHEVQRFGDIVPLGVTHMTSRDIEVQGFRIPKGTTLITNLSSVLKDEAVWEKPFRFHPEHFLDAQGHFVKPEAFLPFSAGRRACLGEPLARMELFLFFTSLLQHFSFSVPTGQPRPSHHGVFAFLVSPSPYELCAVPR
# Sequence of Cytochrome P450 2C9 (Homo sapiens) (P11712 whole entry, looked up): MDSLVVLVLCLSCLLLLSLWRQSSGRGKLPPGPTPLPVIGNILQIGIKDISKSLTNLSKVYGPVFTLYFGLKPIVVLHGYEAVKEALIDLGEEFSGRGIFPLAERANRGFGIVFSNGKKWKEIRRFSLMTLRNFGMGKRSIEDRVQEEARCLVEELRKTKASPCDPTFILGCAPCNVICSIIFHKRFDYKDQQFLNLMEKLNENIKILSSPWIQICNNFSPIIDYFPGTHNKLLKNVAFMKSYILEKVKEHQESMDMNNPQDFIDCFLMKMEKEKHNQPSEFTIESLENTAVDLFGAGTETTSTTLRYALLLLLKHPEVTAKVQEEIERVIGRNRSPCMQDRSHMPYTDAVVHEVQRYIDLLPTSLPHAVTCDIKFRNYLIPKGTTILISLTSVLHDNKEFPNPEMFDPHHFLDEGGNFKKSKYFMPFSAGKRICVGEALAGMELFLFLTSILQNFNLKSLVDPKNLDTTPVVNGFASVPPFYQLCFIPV
# Sequence of Cytochrome P450 3A4 (Homo sapiens) (P08684 whole entry, looked up): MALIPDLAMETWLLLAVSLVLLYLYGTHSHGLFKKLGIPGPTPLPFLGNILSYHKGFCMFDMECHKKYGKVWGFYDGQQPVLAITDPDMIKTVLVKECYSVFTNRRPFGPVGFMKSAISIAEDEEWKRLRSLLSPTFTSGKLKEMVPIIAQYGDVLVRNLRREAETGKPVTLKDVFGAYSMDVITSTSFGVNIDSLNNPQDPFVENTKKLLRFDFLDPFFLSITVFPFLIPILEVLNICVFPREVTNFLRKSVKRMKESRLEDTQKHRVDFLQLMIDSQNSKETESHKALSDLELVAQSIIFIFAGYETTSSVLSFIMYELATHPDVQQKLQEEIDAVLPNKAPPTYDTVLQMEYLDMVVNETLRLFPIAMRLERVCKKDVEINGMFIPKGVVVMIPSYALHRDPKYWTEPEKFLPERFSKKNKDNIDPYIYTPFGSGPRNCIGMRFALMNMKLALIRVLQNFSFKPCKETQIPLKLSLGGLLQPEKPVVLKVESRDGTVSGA
compound,measurement,setting,value
CCCSS/C(CCO)=C(\C)N(C=O)Cc1cnc(C)nc1N,Potency,[1],inactive
same,Potency,[2],inactive
same,Potency,[3],inactive
same,Potency,[4],inactive
CO/N=C1\CN(c2nc3c(cc2F)c(=O)c(C(=O)O)cn3C2CC2)CC1CN (configuration not stated),Potency,[1],inactive
same,Potency,[2],inactive
same,Potency,[3],inactive
same,Potency,[4],inactive
Nc1ccn([C@@H]2O[C@H](CO)[C@@H](O)C2(F)F)c(=O)n1,Potency,[1],inactive
same,Potency,[2],inactive
same,Potency,[3],inactive
same,outcome,[5],inactive
same,Potency,[4],inactive
N[C@@H](CCC(=O)N[C@@H](CS)C(=O)NCC(=O)O)C(=O)O,Potency,[1],inactive
same,Potency,[2],inactive
same,Potency,[3],inactive
same,Potency,[4],inactive
C=CCc1ccc(O)c(OC)c1,Potency,[1],inactive
same,Potency,[2],inactive
same,Potency,[3],inactive
O=C1OC2(c3ccc(O)cc3Oc3cc(O)ccc32)c2ccccc21,Potency,[1],inactive
same,Potency,[2],7.08 µM (active)
same,Potency,[3],inactive
same,Potency,[4],inactive
Cc1cc(O)c(C(C)C)cc1Cl,Potency,[1],inactive
same,Potency,[2],inactive
same,Potency,[3],12.3 µM (active)
same,Potency,[4],21.9 µM (active)
CC1(C)O[C@@H]2[C@@H](CO[C@@]3(COS(N)(=O)=O)OC(C)(C)O[C@@H]23)O1,Potency,[1],inactive
same,Potency,[2],inactive
same,Potency,[3],inactive
same,Potency,[4],inactive
CCCN1CCCC[C@H]1C(=O)Nc1c(C)cccc1C,Potency,[1],inactive
same,Potency,[2],inactive
same,Potency,[3],4.9 µM (active)
same,Potency,[4],inactive
CCCC(=O)O[C@]1(C(=O)CO)CC[C@H]2[C@@H]3CCC4=CC(=O)CC[C@]4(C)[C@H]3[C@@H](O)C[C@@]21C,Potency,[1],inactive
same,Potency,[2],inactive
same,Potency,[3],inactive
same,Potency,[4],inactive
NCCc1ccn[nH]1,Potency,[1],inactive
same,Potency,[2],inactive
same,Potency,[3],inactive
same,Potency,[4],inactive
CC1(C)O[C@@H]2C[C@H]3[C@@H]4C[C@H](F)C5=CC(=O)C=C[C@]5(C)[C@H]4[C@@H](O)C[C@]3(C)[C@]2(C(=O)CO)O1,Potency,[1],inactive
same,Potency,[2],inactive
same,Potency,[3],inactive
CN=C(NC#N)Nc1ccc(C2=NNC(=O)CC2C)cc1 (configuration not stated),Potency,[1],inactive
same,Potency,[2],inactive
same,Potency,[3],inactive
same,Potency,[4],inactive
COc1cc(C(=S)N2CCOCC2)cc(OC)c1OC,Potency,[1],inactive
same,Potency,[2],inactive
same,Potency,[3],inactive
same,Potency,[4],inactive
Cc1cc(=O)n(-c2ccccc2)n1C,Potency,[1],inactive
same,Potency,[2],inactive
same,Potency,[3],inactive
Cc1cc2c(cc1CC(=O)c1sccc1S(=O)(=O)Nc1onc(C)c1Cl)OCO2,Potency,[1],inactive
same,Potency,[2],inactive
same,Potency,[3],4.36 µM (active) and inactive
same,Potency,[4],3.09 µM (active)
C=C1C[C@H]2[C@@H]3C=C(C)C4=CC(=O)CC[C@]4(C)[C@H]3CC[C@]2(C)[C@@]1(OC(C)=O)C(C)=O,Potency,[1],inactive
same,Potency,[2],inactive
same,Potency,[3],inactive
NC[C@H]1O[C@H](O[C@H]2[C@H](O[C@@H]3O[C@H](CO)[C@@H](O)[C@H]3O)C(O)[C@H](N)C[C@@H]2N)[C@H](N)[C@@H](O)[C@@H]1O (some centres not stated),"activity change, negative = inhibition",[1],-22.5% [at 7.35 µM] (inactive)
same,"% pathology change, negative = correction",[2],1.85% [at 9.22 µM] (inactive)
same,"activity change, negative = inhibition",[3],6.46% [at 11.5 µM] (inactive)
same,"activity change, negative = inhibition",[4],8.72% [at 11.5 µM] (inactive)
COc1cccc2c1C(=O)c1c(O)c3c(c(O)c1C2=O)C[C@@](O)(C(C)=O)C[C@@H]3O[C@H]1C[C@H](N)[C@H](O)[C@H](C)O1,Potency,[1],inactive
same,Potency,[2],1.58 µM (active)
same,Potency,[3],13.8 µM (active)
same,Potency,[4],inactive
CCC(C(=O)OCCN(CC)CC)c1ccccc1 (configuration not stated),Potency,[1],inactive
same,Potency,[2],inactive
same,Potency,[3],3.09 µM (active)
same,Potency,[4],inactive
Cc1c(N(C)CS(=O)(=O)O)c(=O)n(-c2ccccc2)n1C,Potency,[1],inactive
same,Potency,[2],inactive
same,Potency,[3],inactive
same,Potency,[4],inactive
O=C1c2ccccc2C(=O)C1c1ccccc1,Potency,[1],inactive
same,Potency,[2],inactive
same,Potency,[3],inactive
same,Potency,[4],inactive
CN(C/C=C/c1ccccc1)Cc1cccc2ccccc12,Potency,[1],inactive
same,Potency,[2],inactive
same,Potency,[3],0.347 µM (active)
same,outcome,[5],inactive
CCOc1ccc(NC(=O)CC(C)O)cc1 (configuration not stated),Potency,[1],inactive
same,Potency,[2],inactive
same,Potency,[3],inactive
same,Potency,[4],inactive
CCCCN1CCCC1C(=O)Nc1c(C)cc(C)cc1C (configuration not stated),Potency,[1],inactive
same,Potency,[2],inactive
same,Potency,[3],3.89 µM (active)
same,Potency,[4],inactive
CCCCOc1ccc(C(=O)CCN2CCCCC2)cc1,Potency,[1],inactive
same,Potency,[2],10 µM (active)
same,Potency,[3],4.9 µM (active)
c1ccc(CNCCNCc2ccccc2)cc1,Potency,[1],inactive
same,Potency,[2],inactive
same,Potency,[3],0.692 µM (active)
same,Potency,[4],inactive
C[C@H](CCC(=O)O)[C@H]1CC[C@H]2[C@@H]3C(=O)C[C@@H]4CC(=O)CC[C@]4(C)[C@H]3CC(=O)[C@]12C,Potency,[1],inactive
same,Potency,[2],inactive
same,Potency,[3],inactive
same,Potency,[4],inactive
CCCCC(=O)O[C@]1(C(=O)CO)CC[C@H]2[C@@H]3CCC4=CC(=O)CC[C@]4(C)[C@H]3[C@@H](O)C[C@@]21C,Potency,[1],inactive
same,Potency,[2],inactive
same,Potency,[3],inactive
CCN(CC)C(=O)N1CCN(C)CC1,Potency,[1],inactive
same,Potency,[2],inactive
same,Potency,[3],inactive
same,Potency,[4],inactive
O=C(Nc1ccc(Cl)c(Cl)c1)C1CC1,Potency,[1],inactive
same,Potency,[2],inactive
same,Potency,[3],inactive
CC(=O)CC(c1ccc([N+](=O)[O-])cc1)c1c(O)c2ccccc2oc1=O (configuration not stated),Potency,[1],inactive
same,Potency,[2],inactive
same,Potency,[3],inactive
same,Potency,[4],2.19 µM (active)
